Screens from PubChem.
A selection: hits, their analogues and other compounds. The true share with any hit is near 11%.
JMJD2E inh: JMJD2E (human) inhibition | 1.6% of 230,000 active | Potency, µM (top dose mostly 57.1 µM), for the others: at the top dose activity change, negative = inhibition, actives largely listed as inhibitors | B2RXH2 | JMJD2E catalytic domain, FDH-coupled NADH fluorescence (FDH is formaldehyde dehydrogenase);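 note: potency is the fitted concentration of half-maximal effect; 0% = wells with enzyme and -100% = buffer wells without enzyme; nearly all actives have a fitted effect of over 50% in size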
HPGD block: blocks human HPGD enzyme activity; P15428; 4.3% of 150,000 active; Potency, µM, for the others: top-dose activity change, negative = inhibition, usual class: inhibitors; purified HPGD, NADH fluorescence kinetic, PGE2 substrate; note: potency is the fitted concentration of half-maximal effect
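20 nM HPGD preincubated 15 min at room temperature with compound in 50 mM Tris-HCl pH 8, 0.01% Tween 20. Started with 1 mM NAD+ and 30 uM prostaglandin E2; NADH fluorescence (360/450 nm) read 5 times over 30-s intervals, last minus first.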
ALDH1A1 block: ALDH1A1 (human) enzyme inhibition. Purified ALDH1A1, NADH fluorescence, propionaldehyde substrate. Potency, µM (top dose mostly 75.3 µM), for the others: at the highest dose activity, negative = inhibition, most hits filed as inhibitors. 7.3% of 220,000 active. AID 1030;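 note: potency is the fitted concentration of half-maximal effect; plate controls were no enzyme wells and a reference inhibitor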
Target sequence (P00352 whole entry, looked up): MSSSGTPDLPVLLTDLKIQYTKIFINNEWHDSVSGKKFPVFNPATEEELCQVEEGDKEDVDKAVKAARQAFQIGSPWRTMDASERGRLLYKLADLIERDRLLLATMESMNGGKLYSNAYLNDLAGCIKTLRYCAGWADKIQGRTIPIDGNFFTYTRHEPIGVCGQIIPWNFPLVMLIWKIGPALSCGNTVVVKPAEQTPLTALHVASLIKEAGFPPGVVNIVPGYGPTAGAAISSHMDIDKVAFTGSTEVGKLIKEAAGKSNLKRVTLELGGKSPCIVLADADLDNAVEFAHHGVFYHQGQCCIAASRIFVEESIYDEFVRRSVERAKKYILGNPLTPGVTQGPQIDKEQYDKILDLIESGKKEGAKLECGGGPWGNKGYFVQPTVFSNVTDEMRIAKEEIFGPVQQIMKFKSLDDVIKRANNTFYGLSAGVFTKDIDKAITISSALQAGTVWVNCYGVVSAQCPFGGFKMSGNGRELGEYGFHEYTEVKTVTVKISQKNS
PNC assembly inh: inhibitors of perinucleolar compartment assembly | PC3M PTB-GFP, PNC prevalence imaging, 16 h; active compounds read low | activity change (PNC), negative = inhibition, % at 10 µM | 3.1% of 140,000 active;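 active = readout at or below -70, meaning at least 70% loss of cells showing the perinucleolar compartment, a nuclear body marking cancer cells; inconclusive = readout between -30 and a set limit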;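 note: plate controls were DMSO wells for no effect and camptothecin positive control wells for full effect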
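Compounds are pinned in duplicate onto adhered PC3M cells stably expressing GFP-tagged PTB and incubated 16 h at 37 C. Cells are then fixed, nuclei stained with Hoechst, and PNC-positive cells counted.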
* = called active by the depositor; ? = inconclusive; nt = not tested or not shown; [ ] = another dose, or the depositor's remark. Unless noted, calls come from the whole dose curve; as a rule, active = well fitted inhibition curve with a large enough effect (not every such curve was filed as active); inconclusive = small, poorly fitted or top-dose-only effect, or another doubt; inactive = no such curve, though single readings can be large or run the other way. Unless noted, % is set by controls: 0 for no effect and ±100 for the full control effect.

SMILES | JMJD2E inh | HPGD block | ALDH1A1 block | PNC assembly inh
CC(C(=O)O)N1CCCCC1 (centres undefined) | -13% | nt | nt | nt
COC(=O)c1cc(=O)c(O)c2c(O)c(O)ccc2c1 | 8.9µM* | 7.9µM* | 11µM* | nt
O=c1[nH]c(CN2CCc3ccccc32)nc2scc(-c3cccs3)c12 | ? | -27% | 25µM* | ?
c1ccc(SCCOCCn2cncn2)cc1 | ? | -1% | 28µM* | ?
CS(=O)(=O)Nc1ccc(C2=NN(S(=O)(=O)c3ccc(F)cc3)C(c3ccco3)C2)cc1 (centres undefined) | 3% | nt | ? | nt
CCCOc1ccc(N2C(=O)C3ON(c4ccccc4)C(c4ccc(O)c(OC)c4)C3C2=O)cc1 (centres undefined) | 4% | -2% | 32µM* | ?
COc1cc([N+](=O)[O-])cc2cc(C(=O)N3CCN=C3c3ccccc3)c(=O)oc12 | 3% | nt | 8% | nt
Cc1cc(C)nc(SCc2ccc(C(=O)N/N=C/c3cccnc3)cc2)n1 | 7% | nt | 16% | nt
C1CCCC1 | nt | -2% | -3% | nt
COc1ccc(-n2c(O)c(/C=N/Nc3nc(C)cc(C)n3)c3ccccc3c2=O)cc1OC | ? | nt | 0.79µM* | nt
Cc1noc(C)c1C(=O)N1CCC2(CC1)CCN(c1ncccn1)CC2 | nt | -30% | ? | nt
C/C(=N\Nc1ccc(C(=O)O)cc1)c1ccc(S(=O)(=O)NCc2ccco2)cc1 | 1% | nt | 5% | nt
S=C(NCCc1ccccc1)N1CCN(Cc2ccccc2)CC1 | ? | 2% | 7.9µM* | 29
CC(=O)C1=C(C)NC(SCC(=O)c2ccccc2)=C(C#N)C1CC(C)C (centres undefined) | ? | 32µM* | 7.1µM* | 6
COc1ccc(CNC(=O)CCSCc2cccc(Cl)c2)c(OC)c1 | 4% | 28µM* | ? | -24
CCCCCn1c(SC(C)C(C)=O)nc2c1c(=O)[nH]c(=O)n2C (centres undefined) | 6% | -8% | ? | 9
O=C(NCCSc1ccccc1)c1ccccc1 | 5% | -28% | -2% | 17
c1ccc2c(CN3CCCCC3)csc2c1 | 2% | 3% | 3% | -2
NC(=O)c1ccc[n+]([C@@H]2O[C@H](COP(=O)([O-])OP(=O)(O)OC[C@H]3O[C@@H](n4cnc5c(N)ncnc54)[C@@H](O)[C@@H]3O)[C@@H](O)[C@@H]2O)c1 | 6%[25.5 µM] | -5% | 5%[20.9 µM] | nt
COc1cc([N+](=O)[O-])cc2sc(NC(=O)c3c(F)cccc3F)nc12 | -2% | nt | 7.9µM* | nt
O=C(O)[C@H](Cc1ccccc1)NC(=O)N1CCN(c2cccc(C(F)(F)F)c2)CC1 | 4% | nt | nt | nt
CCOC(=O)/C(=C/C=C1\Sc2ccccc2N1CC)C(C)=O | -13% | 28µM* | 13µM* | 6
Cc1cc(=O)[nH]c(SCCOc2ccc3c(c2)CCC3)n1 | -3% | -18% | 15% | 17
Cc1ccc(-n2ncc(C(=O)N3CCc4ccccc4C3)c2NC(=O)c2ccco2)cc1C | -5% | ? | 1µM* | -7
CCOC(=O)c1c(C)c(C(=O)NCc2ccco2)c(C)n1C | -7% | nt | -10% | nt
SMILES | JMJD2E inh | HPGD block | ALDH1A1 block | PNC assembly inh
O=C1NCCN1c1ncc([N+](=O)[O-])s1 | -2%[25.5 µM] | -24% | 0%[20.9 µM] | nt
CCCc1nc2oc3c(NCCOCCO)ncnc3c2c2c1COC(C)(C)C2 | ? | ? | ? | -111*
CCCN1CCN(C(=O)CCCn2c(C)c3cnn(-c4ccccc4)c(=O)c3c2C)CC1 | -16% | -7% | 28µM* | 7
O=c1oc2ccccc2c(O)c1/C=N/c1nc(-c2ccc(O)c(O)c2)cs1 | nt | -24% | 3.5µM* | nt
CN(CC(=O)Nc1ccc(F)c(F)c1F)c1cnccn1 | -21% | -6% | -7% | -100*
COc1cc(C(C(=O)Nc2c(C)cccc2C)N(C)C(=O)c2ccc(-n3cnnn3)cc2)ccc1O (centres undefined) | 8% | nt | nt | nt
CCC(C)C(NC)C(=O)O (centres undefined) | 8% | 3% | 4% | nt
O=C(NC(=S)Nc1ccc(N2CCOCC2)cc1)c1cccc(Cl)c1 | -1% | -23% | ? | ?
COC(=O)c1ccc(-c2ccc(/C=N/N3C(=O)C4C5C=CC(C6CC56)C4C3=O)o2)cc1 (centres undefined) | ? | 14µM* | 385% | -1
Cc1[nH]c2ccccc2c1C(=O)NS(=O)(=O)Nc1ccc(F)cc1 | -14% | nt | 1% | nt
